This is an account of results in PubChem BioAssay (NCI).

Each structure is given as a SMILES string. Compounds without any hit were thinned out: in the full panel of roughly 83,000, 20% have a hit.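 Testing used 96-well plates and a 48-hour single-concentration exposure. Example: -40 means 40% of the starting cells died.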 A number with no mark means an inactive call. Active and inactive are the calls of the source. Rule for the calls: active = growth percent below 10; inactive = the rest.

This assay relates to MCF7 breast. In words: NCI-60 one-dose screen, 48 h (100 = growth as untreated, 0 = no growth, -100 = all killed). The settings on record: 10 µM unless noted.
Regarding `Cc1[nH]c(-c2cc(N)ccc2Cl)c2c1C(=O)CCCC2`, the growth is 12.8%.

`COc1ccc(/C=C\c2cc(OC)c(OC)c(OC)c2)cc1OC(=O)c1cccc(Cn2cc(CCOC(=O)[C@H](N)Cc3cn(C)c4ccccc34)nn2)c1`: the growth is 12.6%.

Consider `CC1CCNC(C)C1` (centres undefined), for which the growth is 96.8%.

On to `Clc1ccc2c(NCCNc3nc(N4CCOCC4)nc4ccccc34)ccnc2c1`, for which the growth was 38.8%.

Turning to `CNC(=O)c1cc(Oc2ccc(NC(=O)Nc3ccc(Cl)c(SC)c3)c(F)c2)ccn1`, the growth is 30%.

Turning to `O=Nc1c(O)c(Cl)cc2ccccc12`, the growth is 49.6%.

Consider `COc1ccc(-c2nc3ccc(-c4nc5ccc(N6CCN(c7ccncc7)CC6)cc5[nH]4)cc3[nH]2)cc1OC`, for which the growth is 12.3%.

Regarding `COc1cc(/C=C/c2cc(O)c3cc(C(C)=O)c(=O)oc3c2)cc2c1O[C@]1(C)CC[C@@H](O)C(C)(C)[C@H]1C2`, the growth is 5.64% (active).

`COc1ccc(/C=C/c2nc3ccccc3nc2/C=C/c2ccc(OC)cc2)cc1`: the growth is 80.9%.

As to `CN(C)CCCNc1c2ccccc2nc2ccccc12`, the growth was 92%.

On to `O=C(Nc1ccc(Cl)cc1)c1cc2cc(F)ccc2cc1O`, for which the growth is 7.1% (active).

On to `Cc1ccc(C2=NN3C(C2)c2cc(Br)ccc2OC32CCN(Cc3ccccc3)CC2)o1` (centres undefined), for which the growth was 77.3%.

`O=C(CCN1C(=O)/C(=C/c2ccc(Cl)cc2)SC1=S)NCCCN1CCOCC1`: the growth was 90.1%.

Take `C#CCOc1ccc2ncnc(N3CCN(C(=O)CCl)CC3)c2c1`: the growth was 65.1% [8.25 µM].
